Measurements from PubChem BioAssay (NCI).
This is part of a sample that, as a whole, favours compounds with a hit. Of some 79,000 tested, about 15% had one in any assay. The source made the active and inactive calls. Rule as the data show it: active = growth inhibition above about 70%; inactive = the rest.

Assay: NCI Yeast Anticancer Drug Screen. Data for the bub3 strain (AID 167)
Conditions: S. cerevisiae bub3 mutant strain, at 50.0 µM, hits give high values
Procedure, shortened: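 Mutant yeast screening strain plus compound; vehicle-treated cultures serve as the 0% inhibition reference.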
In the case of `COc1cc(NCCCCCNC(C)C)c2ncccc2c1OC`, the growth inhibition is reported as 9.05% (inactive). In the case of `CCOC(=O)Cn1c(=O)n(C)c(=O)c2c1ncn2Cc1ccccc1`, the growth inhibition is reported as 9.5% (inactive). For `CSC(SC)=C1Sc2cccc(Cl)c2S1`, the growth inhibition was -15.1% (inactive). With `CCOC(=O)C1(C)Sc2ccccc2N=C1c1ccccc1` (stereo unspecified) the growth inhibition was 26.1% (inactive). In the case of `CCOc1ccc(/C=C2\N=C(c3cccc(Cl)c3)OC2=O)cc1`, the growth inhibition is reported as 17.2% (inactive). For `CC(O)C(N=Cc1nc(-c2ccccc2)oc1O)C(=O)O` (stereo unspecified), the growth inhibition was -0.15% (inactive). For `c1cc(OCC2CO2)ccc1OCC1CO1` (stereo unspecified), the growth inhibition was 8.8% (inactive). In the case of `CN(C)CC1(Cc2ccccc2)CCC(Cc2ccccc2)C1=O` (stereo unspecified), the growth inhibition is reported as 45.6% (inactive). With `COc1cc(NCCCCCCNCC(C)C)c2nccc(C)c2c1` the growth inhibition was 37.6% (inactive). In the case of `CCOC(=O)C1=NN(c2ccccc2)C(=O)/C1=C\N1CC(=O)NC1=S`, the growth inhibition is reported as 9.85% (inactive). In the case of `CC1NC(=O)C2Cc3ccc(O)c(c3)Oc3cccc(c3)C(O)C(C(=O)N2C)N(C)C(=O)C(C)NC(=O)C(Cc2ccc(O)c(O)c2)N(C)C(=O)C(C)NC1=O` (stereo unspecified), the growth inhibition is reported as 10.7% (inactive). For `O=C(Nc1ccc(Cl)cc1)c1ccc(C(=O)Nc2ccc(Cl)cc2)cc1`, the growth inhibition was -6.4% (inactive). For `O=C(CCc1cc(-c2ccc(F)cc2)n[nH]1)N(Cc1ccccc1)Cc1ccccc1`, the growth inhibition was -20.2% (inactive). In the case of `c1ccc(C(=C2CCCCCCCCCCCCC2)c2ccccc2)cc1`, the growth inhibition is reported as 25% (inactive). With `C/C(O)=C(\C=NC(=S)c1ccncc1)C(=O)Nc1ccccc1C` the growth inhibition was -4.5% (inactive). With `c1ccc(Cc2nnc(Cc3ccccc3)nn2)cc1` the growth inhibition was 21.4% (inactive).
